# Source: PubChem
# AmpC inh detg: inhibitors of E. coli AmpC beta-lactamase with detergent. Potency, µM (titrated, usually from 114 µM), without a hit: at the top dose activity change, negative = inhibition, most hits filed as inhibitors. AmpC hydrolysis of nitrocefin, absorbance 480 nm, 0.01% Triton. P00811. hit rate 0.041% among 370,000;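 further: 0% = no-compound wells and -100% = no-enzyme wells; nearly all actives have a fitted effect of over 25% in size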
# Target sequence (P00811 whole entry, looked up): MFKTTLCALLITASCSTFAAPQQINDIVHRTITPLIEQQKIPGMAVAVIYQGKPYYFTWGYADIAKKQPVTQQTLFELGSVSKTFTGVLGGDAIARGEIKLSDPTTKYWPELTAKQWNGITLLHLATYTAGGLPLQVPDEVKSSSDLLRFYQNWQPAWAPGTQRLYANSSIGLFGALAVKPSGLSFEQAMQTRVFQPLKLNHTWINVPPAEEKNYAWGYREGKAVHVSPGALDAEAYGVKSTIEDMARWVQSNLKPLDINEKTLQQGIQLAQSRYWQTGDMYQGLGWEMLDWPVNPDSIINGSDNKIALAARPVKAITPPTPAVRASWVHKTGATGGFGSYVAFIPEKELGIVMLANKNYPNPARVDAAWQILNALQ
#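 AmpC (5.3 nM in the dispensed reagent) in 20 mM phosphate pH 7.0 with 0.01% (detergent screen) or 0.0001% Triton X-100 was preincubated with compounds for 15 min at room temperature. Nitrocefin was then added from an 800 uM solution, and hydrolysis was followed at 480 nm.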
# Sm TGR block: S. mansoni TGR enzyme inhibition. Q962Y6. purified TGR, DTNB reduction, TNB absorbance 405 nm. Potency, µM (top dose mostly 114 µM), without a hit: at the top dose activity change, negative = inhibition, most hits filed as inhibitors. hit rate 3% among 360,000. AID 485364; further: nearly all actives have a fitted effect of over 60% in size
#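 First, TGR (20 nM dispensed) and NADPH were mixed with compound. Second, a 15 min room-temperature incubation followed. Third, further NADPH and then DTNB were added to start the reaction. Finally, TNB absorbance was monitored kinetically.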
# AmpC no deterg: blocks E. coli AmpC beta-lactamase in detergent-free assay | AmpC nitrocefin hydrolysis, absorbance 480 nm, 0.0001% Triton | Potency, µM (doses to about 57.1 µM), for the others: at the top dose activity change, negative = inhibition, usual class: inhibitors | hit rate 0.52% among 330,000;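 further: plate controls were no compound for no effect and no enzyme for full effect; nearly all actives have a fitted effect of over 20% in size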
#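 AmpC (5.3 nM in the dispensed reagent) in 20 mM phosphate pH 7.0 with 0.01% (detergent screen) or 0.0001% Triton X-100 was preincubated with compounds for 15 min at room temperature. Nitrocefin was then added from an 800 uM solution, and hydrolysis was followed at 480 nm.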
# Active calls of the source: *; ? = inconclusive; / = no result given. Shown are actives, neighbours in structure and some others; about 3.3% of the full set was active somewhere. The call rests on the fitted dose curve; in most records, active means well fitted curve in the direction sought with a large enough effect; inconclusive means small, poorly fitted or top-dose-only effect, or another doubt; inactive means no such curve, though single readings can be large; an effect the other way counts as inactive or inconclusive. Unless noted, on the % scale 0 is the no-effect control and ±100 the full control effect; potency means the concentration at half of the fitted maximal effect.
SMILES,AmpC inh detg,Sm TGR block,AmpC no deterg
COc1ccc(Cn2c(SCc3ccc(C(=O)NCc4cccs4)cc3)nc3cccnc32)cc1,5.5%,1.6%,/
N#CC1=C(N)Oc2cc(N)ccc2C1c1ccccc1Cl (stereo not drawn),?,-17.7%,-48.1%
COc1cc(C2C3=C(CCCC3=O)Nc3[nH]n(-c4ccccc4)c(=O)c32)ccc1O (stereo not drawn),?,?,-6.8%
Cc1ccc(S(=O)(=O)N2CN(Cc3ccco3)c3nc4ccccc4nc32)cc1,1.2%,22.4µM*,-29.3%
CCc1ccc(NCc2cc3ccc(OC)cc3n(CC(=O)Nc3ccc(F)cc3F)c2=O)cc1,5.4%,-2.1%,/
CN(C)S(=O)(=O)c1ccc(C(=O)Nc2cc(S(=O)(=O)Nc3ccccc3Cl)ccc2N2CCCCC2)cc1,-3.9%,0.7%,3.16µM*
CC1CCN(C(=O)Cn2cc(SCC(=O)NCc3ccc(F)cc3)c3ccccc32)CC1,-2.7%,-0.1%,/
c1cc2c(cc1C1CCCN1)OCCCO2 (stereo not drawn),-2.3%,?,0.224µM*
Cc1ccc(C(=O)C[n+]2cc(Br)cc(Br)c2)cc1[N+](=O)[O-],-8.2%,31.6µM*,-6.1%
CCc1ccc(CNC(=O)CCSCc2ccccc2F)cc1,-0.2%,6.4%,/
CCOc1ccc(-n2c(=O)c3c(C)c(C(=O)N(C)C)sc3n(CC(=O)Nc3c(C)cc(C)cc3C)c2=O)cc1,-3.2%,-6.6%,/
CCN(CC)c1ccc(N=Cc2c(O)n(Cc3ccco3)c(=O)[nH]c2=O)cc1,-4.2%,-26.9%,-27.2%
O=C(CSc1ccccn1)Nc1nonc1[N+](=O)[O-],-17.2%,7.08µM*,-19.6%
COc1ccc(NN=Nc2nc3c([nH]2)c(=O)n(C)c(=O)n3C)cc1,-0.9%,17.8µM*,0.3%
COc1ccccc1CNc1ncnc2c1c(-c1ccccc1)cn2-c1ccc(Br)cc1,6.5%,4.5%,/
CC(C)CN(CC(C)C)c1ccc(C=C2C(=O)NC(=S)NC2=O)cc1[N+](=O)[O-],-0.5%,1.12µM*,-31.4%
CN(CC(=O)Nc1ccccc1C(F)(F)F)Cc1c(O)ccc2ccccc12,-14.2%,1µM*,-34.5%
CCOC(=O)c1cc2c(=O)n3ccccc3nc2n(CCCOC)c1=NC(=O)c1c(-c2ccccc2Cl)noc1C,-4.7%,-2.7%,/
Cc1cc(C(=O)NCCCN2CC(C)CC(C)C2)n(-c2ccccc2)n1 (stereo not drawn),-1.5%,4.4%,-18.3%
CCOc1cc(C2C(C(N)=O)=C(C)Nc3ncnn32)cc(Br)c1O (stereo not drawn),12.2%,-9.7%,/
O=C(CC1Oc2ccccc2NC1=O)NCc1ccccc1 (stereo not drawn),-16.9%,0.0%,-11.0%
O=C(CCc1ccccc1)NCc1nc2cccnc2n1Cc1ccc(F)cc1,-1.0%,1.9%,/
Cc1ccnc(NS(=O)(=O)c2ccc(NC(=O)C(C)(C)Oc3ccc(Cl)cc3)cc2)n1,26.7%,1.4%,/
Cc1ccc(NC(=O)CSc2nnc3[nH]c(=O)cc(-c4ccccc4)n23)cc1Cl,-2.1%,5.8%,/
CCOc1ccc(NC(=O)c2ccc3c(c2)CCN3S(=O)(=O)CC)cc1,-13.1%,-0.6%,/
SMILES,AmpC inh detg,Sm TGR block,AmpC no deterg
O=C(N/N=C/c1cc(Br)c(O)c(Br)c1)c1cccnc1,0.1%,89.1µM*,-3.8%
O=C(O)c1ccc(S(=O)(=O)N[C@H](Cc2ccc(O)cc2)C(=O)O)cc1,?,?,-9.4%
CCOc1ccc(CN2C(=O)c3ccccc3Sc3ccc(C(=O)OC)cc32)cc1,1.4%,1.3%,/
CCCNC(=O)CSc1c2c(nc3ccc(Cl)cc13)CCCC2,2.0%,0.9%,/
CSC1=C(C#N)C(c2ccc(Cl)cc2)C2=C(CC(C)(C)CC2=O)N1 (stereo not drawn),-17.5%,28.2µM*,-43.1%
Cc1nnc(SCc2nnc(-c3ccc(Cl)cc3)o2)n1-c1ccccc1,-1.9%,8.3%,26.8%
O=[N+]([O-])c1cc([As](=O)(O)O)ccc1O,?,31.6µM*,-12.5%
C=CCn1c(=NC(=O)C2CCCCC2)sc2cc(NC(C)=O)ccc21,?,1.1%,3.98µM*
COc1ccc(N2C(=O)CC(N3CCN(Cc4ccc5c(c4)OCO5)CC3)C2=O)cc1 (stereo not drawn),-10.1%,17.8µM*,14.7%
COC(=O)c1c(NC(=O)C2c3ccccc3Oc3ccccc32)sc2c1CCC(C)C2 (stereo not drawn),0.4%,2.3%,/
COc1ccc(NC(=O)N2CCc3c([nH]c4ccc(OC)cc34)C2c2ccc(OC)cc2)cc1 (stereo not drawn),27.4%,5.0%,/
N#C/C(=C\c1ccc(N2CCOCC2)o1)c1nc2ccccc2[nH]1,-13.3%,?,5.8%
O=c1[nH]c(=O)n(Cc2ccco2)c(O)c1C=NCc1cccs1,-0.6%,?,/
O=C(CSc1ncnc2sc3c(c12)CCCC3)NC1CCS(=O)(=O)C1 (stereo not drawn),/,/,26.3%
COCCCNS(=O)(=O)c1ccc(Oc2ncc(C(F)(F)F)cc2Cl)cc1,4.9%,0.3%,58.2%
Cc1ccc2scc(N3CCCC(C)C3)c(=O)c2c1 (stereo not drawn),3.6%,3.9%,/
O=S(=O)(c1ccc(F)cc1)N1CN(Cc2ccco2)c2nc3ccccc3nc21,-5.3%,?,-37.2%
CCc1nc(SCC(=O)c2ccc3c(c2)OCCO3)c2ccccc2n1,-1.5%,-2.2%,85.1%
COCc1ccc([C@@H]2C[C@H]3CN(Cc4cccnc4)C(=O)[C@]34CCCN24)o1,13.2%,44.7µM*,63.5%
CC(=O)c1cccc(NC(=O)c2cnn(-c3cccc(C)c3)c2-n2cccc2)c1,0.3%,6.7%,/
O=C(c1nc2n(n1)C(c1ccc(Cl)cc1)C=C(c1ccccc1)N2)N1CCOCC1 (stereo not drawn),-1.3%,10µM*,25.0%
O=C(Cc1ccccc1)NC1CCN(Cc2ccccc2)CC1,0.5%,55.6%,-8.6%
N#CCCn1cc(C=C(C#N)C#N)c(-c2ccc(-c3ccccc3)cc2)n1,?,5.01µM*,25.8%
C#CCn1cc(/C=N/NC(=O)c2cc3ccccc3o2)c2ccccc21,?,0.6%,28.2µM*
CC(=O)N1CCc2c(sc3c2c(=O)n(-c2ccc(C)cc2)c(=O)n3Cc2ccccc2C)C1,-4.1%,-8.0%,/
SMILES,AmpC inh detg,Sm TGR block,AmpC no deterg
COc1ccc(NC(=O)C2CCN(C3=NS(=O)(=O)C(c4ccc(C)c(C)c4)=C3C)CC2)c(OC)c1,?,-21.1%,/
Cc1ccc(NC(=O)CSc2nnc(Cc3cccn3C)n2-c2ccc(F)cc2)cc1,?,-25.7%,56.7%
O=[N+]([O-])c1nn(-c2ccc3c(c2)OCCO3)n(O)c1=NC1CCCCCC1,-0.9%,35.5µM*,-11.2%
Cc1cccc(OCC(=O)Nc2ccc(N3CCCC3)cc2)c1C,-14.0%,31.6µM*,-6.2%
CC1=C(C(=O)Nc2ccccc2)C(c2ccncc2)n2nc(SCc3ccccc3)nc2N1 (stereo not drawn),8.3%,-0.2%,/
CCOC(=O)CSC1=NC(=O)/C(=C/c2ccc(Br)cc2)S1,-1.2%,3.16µM*,-33.6%
COc1ccc2cc(CN(Cc3cccs3)Cc3nnnn3Cc3ccccc3)c(=O)[nH]c2c1,?,3.4%,20.2%
Cc1nn(CC(=O)NC2CCCCC2)c(=O)c2cc3cc(F)ccc3n12,1.8%,-9.3%,/
Nc1nccc(/C=C/c2ccc(Cl)cc2)n1,-11.0%,11.9%,-6.2%
COCCn1c(=O)[nH]c2cc(C(=O)N3CCN(c4ccc(Cl)cc4)CC3)ccc2c1=O,-6.3%,3.1%,-7.3%
Cc1ccc2nc(N/C(=N/S(=O)(=O)c3cccs3)c3ccccc3Cl)sc2c1,-12.9%,0.3%,12.6µM*
